Test results published in PubChem BioAssay (NCI).
This is part of a sample that, as a whole, favours compounds with a hit. Of some 83,000 tested, about 20% had one in any assay.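 Cell lines were cultured in 96-well plates, exposed to a single compound concentration, and assessed for percent growth 48 hours later.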 Active and inactive are the calls of the source. The calls were made as follows: active = growth percent below 10; inactive = the rest.

These compounds were tested on HL-60(TB) leukemia (assay: NCI-60 one-dose screen, 48 h (100 = growth as untreated, 0 = no growth, -100 = all killed)). Settings: 10 µM unless noted.

Row | SMILES | growth
1 | O=C(CCCCCCNC(=O)C(O)(O)C(F)(F)F)Nc1ccc(Br)cc1 | 10.4% (inactive)
2 | Nc1nc(=O)n([C@H]2C[C@H](O)[C@@H](CO)O2)cc1C=O | 94.1% (inactive)
3 | Cc1ccc(C(=O)NN2C(=O)/C(=C/C=C/c3ccco3)SC2=S)cc1 | 30.4% (inactive)
4 | C=CCn1c(SCC(=O)Nc2ccc(C(=O)/C=C/c3ccc(Br)cc3)cc2)nnc1-c1c[nH]c2ccccc12 | 84.3% (inactive)
5 | Cn1c(SCC(=O)c2ccc(Br)cc2)nc2ccccc2c1=O | 92.1% (inactive)
6 | C#C[C@]1(O)CC[C@H]2[C@@H]3CC=C4c5sc(Nc6cccc(F)c6)nc5CC[C@]4(C)[C@H]3CC[C@@]21C | -13.1% (active)
7 | COc1cc2oc(-c3cccc(N)c3)cc(=O)c2c(OC)c1OC | 96.8% (inactive)
8 | COc1ccc(-c2c(C(N)=O)c(N)n(Cc3nc4ccccc4[nH]3)c(=O)c2C#N)c(OC)c1 | 106% (inactive)
9 | COc1ccc(NC(=O)Nc2ccc3c(ccn3C(=O)c3cccc(F)c3)c2)cc1 | 85.2% (inactive)
10 | CC(=O)Nc1nc2c(s1)C1=CC[C@H]3[C@@H]4CC[C@H](C(C)=O)[C@@]4(C)CC[C@@H]3[C@@]1(C)CC2 | 52.5% (inactive)
11 | O=C(NNc1nc2cc(F)cc(F)c2n2cccc12)c1cccnn1 | 3.63% (active)
12 | Cc1ncn(-c2ccc(/C=N/Nc3ccnc4cc(Cl)ccc34)cc2)c1C | -40.4% (active)
13 | COc1cc(/C=N/n2cnc3oc(-c4ccccc4)cc3c2=N)cc(CN2CCOCC2)c1O | 88.9% (inactive)
14 | CCOC(=O)C1=C(C)NC(C)=C(C(=O)OCc2ccccc2)C1c1cccc(C#N)c1 (stereo not given) | 16.1% (inactive)
15 | COc1ccc2[nH]cc(-c3nc(N)nnc3-c3cn(C)c4ccc(Br)cc34)c2c1 | -26.6% (active)
16 | N#Cc1ccc(/C=N/NC(=O)c2[nH]c3ccc(Br)cc3c2-c2ccccc2)s1 | -40% (active)
17 | NC1CC2(CCN(c3cnc(C(=O)Nc4cc(F)cc5cccnc45)cn3)CC2)C1 | 50.6% (inactive)
18 | CCCSc1nc(Nc2ccc(/C(C)=N\NC(N)=S)cc2)c(C#N)c(-c2ccccc2)n1 | 64% (inactive)
19 | CNC(=O)c1c(NC(=O)c2ccccc2C(F)(F)F)sc2c1CCC(=O)C2 | -10.5% (active)
20 | C=C(C)C(=O)O[C@H]1C[C@@]2(C)OC(=CC2=O)/C(C)=C\[C@H]2OC(=O)C(=C)[C@H]12 | -20.9% (active)

Row | SMILES | growth
21 | CN(C)CC(=O)Nc1nc(-c2cccc(NS(=O)(=O)c3cccc4c(N(C)C)cccc34)c2)cs1 | 80.8% (inactive)
22 | CN(C)S(=O)(=O)c1oc(-c2ccccc2)nc1C#N | 13.8% (inactive)
23 | CCN1C(=O)N(CC)C2SC(N/N=C/c3cccs3)=NC21 (stereo not given) | 1.27% (active)
24 | O=C(NCCCNc1cc(-c2cn(-c3ccccc3)nc2-c2cccc(O)c2)ccn1)Nc1ccc(F)cc1 | 1.09% (active)
25 | CCN(CC)S(=O)(=O)c1ccc(-c2nc(C(Cl)Cl)nc3cc(-c4ccc(F)cc4)nn23)cc1 | 4.64% (active)
26 | O=C(CCC(=O)N1CCOCC1)OCCCCCCSc1ccc([N+](=O)[O-])c2nonc12 | -45.4% (active)
27 | O=S(=O)(NC1c2ccccc2C[C@H]1O)c1ccc(Cl)cc1Cl (stereo not given in full) | 98.1% (inactive)
28 | C/C(=C(/c1ccc(O)cc1)c1ccc(OCCN(C)C)cc1)c1ccc(Cl)cc1 | 21.8% (inactive)
29 | CCOC(=O)C1=C(C)Nc2nc3ccccc3n2C1c1ccccc1 (stereo not given) | 85.6% (inactive)
30 | C[C@]12CC[C@H]3[C@@H](CC=C4C[C@@H](O)CC[C@@]43C)[C@@H]1CC[C@@H]2[C@](C)(O)CCc1cccnc1 | 47.6% (inactive)
31 | N#C/C(=C\c1ccc(-c2ccc(Cl)cc2Cl)o1)c1ccc(F)cc1 | 95.9% (inactive)
32 | Cn1cc(-c2nn3cc(-c4ccncc4)nc3s2)c2cc(Cl)ccc21 | -16% (active)
33 | COc1ccc([C@@H]2c3[nH]c4ccccc4c3CC3C(=O)N(C4CCN(Cc5c(F)cccc5F)CC4)CC(=O)N32)c(OC)c1 (stereo not given in full) | 39.6% [5.26 µM] (inactive)
34 | CNC(=O)c1cc(-c2ccc(NC(=O)Nc3ccc(N4CCN(C)CC4)c(C(F)(F)F)c3)cc2)nc2cccnc12 | -16.4% (active)
35 | CCOC(=O)C(=O)/C(=C\c1ccc(Cl)cc1)C(=O)N1C(=S)NC(=O)C1CC(C)C (stereo not given) | 111% (inactive)
36 | COc1cc(/C=N/n2cnc3oc(-c4ccccc4)cc3c2=N)cc(CN2CCCCC2)c1O | -17.1% (active)
37 | C=C1CC[C@H]2[C@@](C)(CCC3OC(c4ccc(OCc5cn(C6CC(OC(C)=O)C(OC(C)=O)C(COC(C)=O)O6)nn5)cc4)OC[C@]32C)[C@@H]1/C=C/C1=CCOC1=O (stereo not given in full) | 56.2% (inactive)
38 | O=C(Cn1cc(CN2C(=O)c3ccc([N+](=O)[O-])cc3C2=O)nn1)Nc1ccccc1Br | 101% (inactive)
39 | O=C1c2c(O)cc(O)cc2O[C@@H](c2ccc(O)cc2)[C@@H]1c1c(O)cc(O)c2c(=O)cc(-c3ccc(O)c(O)c3)oc12 | 103% (inactive)
40 | NC(N)=NS(=O)(=O)c1ccc(N=Nc2c(N)nn(-c3ccc([N+](=O)[O-])cc3[N+](=O)[O-])c2N)cc1 | 97.3% (inactive)
